Source: PubChem BioAssay (Tox21)
Results filed as inconclusive are left out. The source made the active and inactive calls. Calls come from the whole dose curve.

Columns and labels:
[1] = target: Acetylcholinesterase (Homo sapiens) (UniProt P22303); experiment: Acetylcholinesterase (AChE) small molecule antagonists: colormetric cell-based qHTS assay (AID 1347395); details: SH-SY5Y cells AChE activity, colorimetric (Ellman); series mostly up to 115 µM; note: nearly all actives have a fitted effect of over 30% in size
Summary of the method: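 AChE inhibition read colorimetrically via DTNB–thiocholine in SH-SY5Y cells. Compound 30 min, substrate 90 min, both 37 C.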

[2] = target: Acetylcholinesterase (Homo sapiens) (UniProt P22303); experiment: Acetylcholinesterase (AChE) small molecule antagonists: enzyme-based qHTS assay (AID 1347397); details: Potency: AChE enzyme activity inhibition; outcome: AChE enzyme activity inhibition; series mostly up to 115 µM; note: nearly all actives have a fitted effect of over 55% in size
Summary of the method: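 Enzyme inhibition was scored from DTNB-detected thiocholine formed by recombinant human AChE acting on acetylthiocholine. The 30 min compound preincubation and 10 min substrate reaction were both run at room temperature, with DMSO as vehicle control.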

[3] = target: Acetylcholinesterase (Homo sapiens) (UniProt P22303); experiment: Acetylcholinesterase (AChE) small molecule antagonists: fluorescence cell-based qHTS assay (AID 1347398); details: SH-SY5Y cells; Potency: AChE activity; outcome: AChE activity; series mostly up to 115 µM; note: nearly all actives have a fitted effect of over 50% in size
Summary of the method: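 Endogenous acetylcholinesterase of SH-SY5Y neuroblastoma cells is measured in situ. After overnight attachment and 30 min compound exposure, cells receive acetylthiocholine and Thiolite Green; fluorescence is read after 40 min at room temperature.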

[4] = target: Acetylcholinesterase (Homo sapiens) (UniProt P22303); experiment: Acetylcholinesterase (AChE) small molecule antagonists: enzyme-based qHTS assay with human liver microsomes (AID 1347399); details: Potency: qHTS inhibition; outcome: qHTS inhibition; series mostly up to 115 µM; note: nearly all actives have a fitted effect of over 60% in size
Summary of the method: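 Recombinant human AChE (50 mU/mL in the enzyme mix) and human liver microsomes (0.25 mg/mL final) were preincubated with compound and NADPH (0.25 mg/mL final) for 30 min at 37 C. Acetylthiocholine/DTNB was then added; thiocholine was read colorimetrically after 10 min at room temperature.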

Measured: Potency

Chain of Acetylcholinesterase (Homo sapiens) (P22303 whole entry, looked up): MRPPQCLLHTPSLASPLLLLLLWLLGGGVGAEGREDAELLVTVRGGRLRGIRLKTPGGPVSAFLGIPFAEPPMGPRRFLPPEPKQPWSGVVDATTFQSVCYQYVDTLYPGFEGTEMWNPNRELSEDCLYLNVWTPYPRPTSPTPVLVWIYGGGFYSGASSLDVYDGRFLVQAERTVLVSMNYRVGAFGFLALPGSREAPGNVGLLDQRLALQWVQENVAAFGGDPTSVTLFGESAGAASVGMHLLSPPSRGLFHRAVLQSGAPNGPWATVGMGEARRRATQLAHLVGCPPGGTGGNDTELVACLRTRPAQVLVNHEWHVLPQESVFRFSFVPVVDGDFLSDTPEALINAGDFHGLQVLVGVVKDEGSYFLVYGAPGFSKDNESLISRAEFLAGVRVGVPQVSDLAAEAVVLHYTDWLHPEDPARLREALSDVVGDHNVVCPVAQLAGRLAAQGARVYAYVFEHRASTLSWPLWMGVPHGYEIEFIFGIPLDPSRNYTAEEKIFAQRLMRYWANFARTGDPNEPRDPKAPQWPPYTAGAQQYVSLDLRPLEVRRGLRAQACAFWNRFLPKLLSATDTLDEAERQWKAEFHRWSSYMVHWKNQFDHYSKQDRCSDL

c1coc(Cn2cccc2)c1
inactive: all assays above

NC(=O)Nc1ccccc1
inactive: all assays above

CN(C)c1ccc(N=Nc2ccccc2C(=O)O)cc1
inactive: all assays above

CCC(C)C1CCCCC1=O (centres undefined)
inactive: all assays above

CCC(=O)O[C@]1(C(=O)COC)[C@@H](C)C[C@H]2[C@@H]3CCC4=CC(=O)C=C[C@]4(C)C3(F)[C@@H](O)C[C@@]21C (some centres undefined)
inactive: all assays above

CC1=C(/C=C/C(C)=C/C=C/C(C)=C\C(=O)O)C(C)(C)CCC1
inactive: all assays above

C1OCOCO1
inactive: all assays above

COc1ccnc(CS(=O)c2nc3cc(OC(F)F)ccc3[nH]2)c1OC (centres undefined)
inactive: all assays above

Oc1c(Br)cc(Br)c2cccnc12
inactive: all assays above

O=c1[nH]c(=O)n([C@H]2C[C@H](O)[C@@H](CO)O2)cc1I
inactive: all assays above

FC(F)(F)C(Cl)(Cl)Cl
inactive: all assays above

CC(C)(C)C1CCC(=O)CC1
inactive: all assays above

c1ccc2sc(SN(C3CCCCC3)C3CCCCC3)nc2c1
inactive: all assays above

C[C@H](CCC(=O)O)[C@H]1CC[C@H]2[C@@H]3C(=O)C[C@@H]4CC(=O)CC[C@]4(C)[C@H]3CC(=O)[C@]12C
inactive: all assays above

CC(=C(CCOC(=O)C(C)C)SSC(CCOC(=O)C(C)C)=C(C)N(C=O)Cc1cnc(C)nc1N)N(C=O)Cc1cnc(C)nc1N
inactive: all assays above

OCC(CO)n1cnc(-c2ccc(F)cc2)c1-c1ccnc(Oc2ccccc2)n1
inactive: all assays above

c1ccc(CN(Cc2ccccc2)Cc2ccccc2)cc1
inactive: all assays above

Cc1c(C(=O)NCCO)[n+](=O)c2ccccc2n1[O-]
inactive: all assays above

CC(C)COC(=O)COc1ccc(Cl)cc1Cl
inactive: all assays above

CCCCC(CC)(CO)CO
inactive: all assays above

NS(=O)(=O)c1cc2c(cc1Cl)NC(C(Cl)Cl)NS2(=O)=O (centres undefined)
inactive: all assays above

O=C(Nc1ccc([N+](=O)[O-])cc1)Nc1ccc([N+](=O)[O-])cc1
inactive: all assays above

CCOc1cccc(N)c1
inactive: all assays above

NC(=O)c1ncn([C@@H]2O[C@H](CO)[C@@H](O)[C@H]2O)c1N
inactive: all assays above

C=COCC1CCC(COC=C)CC1 (centres undefined)
inactive: all assays above

CC(C)COC(=O)C(C)C
inactive: all assays above

O=Cc1cc(O)ccc1Br
inactive: all assays above

c1csc(SSc2cccs2)c1
inactive: all assays above

CCCCCCOC(=O)NC(=N)c1ccc(NCc2nc3cc(C(=O)N(CCC(=O)OCC)c4ccccn4)ccc3n2C)cc1
inactive: all assays above

c1ccc(B(c2ccccc2)c2ccccc2)cc1
inactive: all assays above

CCCCCCCCCCCCCCCCCC(=O)OCCCCCCCCCCCCCC(C)C
inactive: all assays above

CCCCOC(=O)/C=C\C(=O)OCCCC
inactive: all assays above

C=CCOC(=O)COCCC(C)C
inactive: all assays above

O=C1C(=O)c2ccccc2C(O)=C1C1CCC(c2ccc(Cl)cc2)CC1 (centres undefined)
inactive: all assays above

SC1CCCCC1
inactive: all assays above

c1ccc(CNCc2ccccc2)cc1
inactive: all assays above

CCCCCCCCCCc1ccccc1
inactive: all assays above

COc1ccc(COC=O)cc1
inactive: all assays above

C=CCn1cc[n+](C)c1
inactive: all assays above

COCCOCCOCCOCCOC
inactive: all assays above

COC(=O)C(C)=O
inactive: all assays above

C=CC(=O)NCOCC(C)C
inactive: all assays above

CC(C)(C)c1ccc(OCC2CO2)cc1 (centres undefined)
inactive: all assays above

CCC(C)CCCC(C)(C)O (centres undefined)
inactive: all assays above

CC1COc2ccccc2N1 (centres undefined)
inactive: all assays above

C=CCOCC(O)CS(=O)(=O)O (centres undefined)
inactive: all assays above

CCC=CC#N
inactive: all assays above

CCCCCCCC/C=C\CCCCCCCC(=O)OCCO
inactive: all assays above

N#CC1(c2ccc(F)cc2)CCC(=O)CC1
inactive: all assays above

Cc1ccc(OC(=O)c2ccccc2O)cc1
inactive: all assays above

CC(C)(C)c1ccc(OC(=O)c2ccccc2O)cc1
inactive: all assays above

CCC(C(=O)OCCOCCN(CC)CC)c1ccccc1 (centres undefined)
inactive: all assays above

CC(C)(C)C(=O)OCOC(=O)C1N2C(=O)CC2S(=O)(=O)C1(C)C (centres undefined)
inactive: all assays above

CCOC(=O)c1ncn2c1CN(C)C(=O)c1cc(F)ccc1-2
inactive: all assays above

CCCCCCCCC(CO)CCCCCC (centres undefined)
inactive: all assays above

CCOc1ccccc1OCC
inactive: all assays above

CC(=O)[C@H]1[C@H](C#N)C[C@H]2[C@@H]3CC=C4C[C@@H](O)CC[C@]4(C)[C@H]3CC[C@@]21C
inactive: all assays above

CC(=O)OCC(=O)[C@@]1(OC(C)=O)[C@@H](C)C[C@H]2[C@@H]3C[C@H](F)C4=CC(=O)C=C[C@]4(C)[C@@]3(F)[C@@H](O)C[C@@]21C
inactive: all assays above

N#CCCOCCC#N
inactive: all assays above

Clc1ccc(C(Cn2ccnc2)OCc2ccc(Sc3ccccc3)cc2)c(Cl)c1 (centres undefined)
inactive: all assays above

CC1=C(CC=O)C(C)(C)CCC1
inactive: all assays above

CC1(C)C(=O)N(CO)C(=O)N1CO
inactive: all assays above

CC[N+](CC)(CC)Cc1ccccc1
inactive: all assays above

CCCCOC(=O)CCCCCCCC(=O)OCCCC
inactive: all assays above

CCCCCCCCCCCC(C)=O
inactive: all assays above

O=C1OC(=O)C2C3C=CC(C3)C12 (centres undefined)
inactive: all assays above

CN(C)CCN1CCN(c2cccc(Cl)c2)C1=O
inactive: all assays above

CCCCNc1ccc(C(=O)OCCOCCOCCOCCOCCOCCOCCOCCOCCOC)cc1
inactive: all assays above

C[C@H](N)C(=O)N[C@@H](C)C(=O)NC1[C@H]2CN(c3nc4c(cc3F)c(=O)c(C(=O)O)cn4-c3ccc(F)cc3F)C[C@@H]12 (some centres undefined)
inactive: all assays above

CC(=O)OCC(=O)[C@@]1(O)[C@H](OC(C)=O)C[C@H]2[C@@H]3CCC4=CC(=O)C=C[C@]4(C)[C@@]3(F)[C@@H](O)C[C@@]21C
inactive: all assays above

CCCCCCCCN(C)CCCCCCCC
inactive: all assays above
